# Measured values as given in PubChem BioAssay AID463173 (ICCB-Longwood Screening Facility, Harvard Medical School, 2010).
# About 4,300 (8.3%) of roughly 52,000 compounds were called active. The full list was thinned out, with actives kept by preference. A number with no mark means an inactive call. No stated cut-off is given here; in the data, active means survival mostly below about 52% (no sharp cut-off); inactive means mostly above about 56%.
# System: DeltatarO mutant
# Assay: S. aureus survival, RN4220 and DeltatarO strains – OD600, teichoic acid synthesis inhibitors, primary screen (AID 463173)
# Conditions: S. aureus RN4220 wild type/DeltatarO growth, OD600, 18 h, hits give low values, screened at 18.75 µg/mL (by protocol)
row,SMILES,survival
1,CCc1ccccc1NC(=O)NCc1ccc2c(c1)CCN2C(=O)c1ccccc1,125%
2,Cc1ccsc1CCN1C(=O)N(c2ccccc2)C(=O)C1CC(=O)Nc1ccc(F)cc1 (stereo not given),114%
3,Cc1nnc2c3ccccc3nc(Nc3ccc(F)cc3Cl)n12,83%
4,COC(=O)c1ccccc1NC(=O)Nc1cccc(OCc2cc(=O)n3cccc(C)c3n2)c1,134%
5,Cc1ccc(-n2c(SCCC(C)C)nc3sc4c(c3c2=O)CC(C)(C)OC4)cc1,49%
6,CCn1cc(C(=O)NCCc2ccccc2)c(=O)c2cc(S(=O)(=O)N3CCc4ccccc4C3)ccc21,67%
7,COc1ccc(NC(=O)c2ccco2)cc1NC(=O)c1ccc(C)c(C)c1,49% (active)
8,CCOC(=O)c1ccc(NC(=O)CSc2nc3cc4ccccc4cc3[nH]2)cc1,65%
9,COc1ccc(N2CC(NC(=O)c3cccs3)CC2=O)cc1 (stereo not given),89%
10,O=C(O)CNC(=O)c1sc2ccccc2c1Cl,84%
11,Cc1c(C(=O)N2CCOCC2)sc(NC(=O)c2ccc3c(c2)OCO3)c1C#N,90%
12,COc1cc(C(Nc2ccc(S(=O)(=O)N3CCCC3)cc2)C(=O)NC(C)(C)C)cc(OC)c1OC (stereo not given),77%
13,Cc1cc(C)cc(-n2ccnc2SCC(=O)Nc2nc3ccccc3s2)c1,71%
14,CC(C)Nc1nc(NC(N)=O)nc(NC(C)C)n1,104%
15,COc1ccc(C(=O)Nc2nnc(S(=O)(=O)N3CCN(c4ccc(F)cc4)CC3)s2)cc1,56%
16,COc1ccc(Cn2ccn(CC(=O)Nc3cc(C)ccc3C)c(=O)c2=O)cc1,47% (active)
17,CCC(C)S(=O)(=O)c1oc(-c2ccc(F)cc2)nc1S(=O)(=O)c1ccc(F)cc1 (stereo not given),41% (active)
18,Cc1ccc(-c2nc3ccccn3c2Nc2ccc3c(c2)OCO3)o1,34% (active)
19,Cn1cc(C(=O)N2CCN(c3cccc(C(F)(F)F)c3)CC2)c2c3ccccc3n(C)c2c1=O,20% (active)
20,CCc1cccc(C)c1NS(=O)(=O)c1c(C(=O)N2CCCCCC2)c(C)n(C)c1C,101%
21,CC(=O)c1cccc(NC(=O)c2nc(-c3ccccc3)n(-c3ccccc3C)n2)c1,76%
22,CCOc1ccc(NC(=O)c2sc3ccccc3c2Cl)cc1,68%
23,COc1cccc(C2=CC(c3ccccc3F)n3ncc(C(=O)Nc4ccc(F)cc4)c3N2)c1 (stereo not given),72%

row,SMILES,survival
1,O=C(NC1=NCCS1)c1ccccc1,101%
2,O=C(Nc1cc(F)ccc1F)c1ccc(CN2CC(=O)N3CCCCC3C2=O)cc1 (stereo not given),92%
3,Cc1cc(C)cc(NC(=O)c2cccc(C(=O)Nc3cc(C)cc(C)c3)c2)c1,129%
4,Cc1cccc(C)c1Nc1c(-c2ccc(Cl)s2)nc2ncccn12,103%
5,CCN(c1cccc(C)c1)S(=O)(=O)c1cc(Br)cc2c1N(C(C)=O)C(C)C2 (stereo not given),51% (active)
6,Cc1nc2c(c(SCC(=O)Nc3ccccc3C(F)(F)F)n1)CCC2,60%
7,CC1=C(C(=O)Nc2ccccc2C)C(c2ccncc2)n2nc(SCc3ccccc3Cl)nc2N1 (stereo not given),62%
8,Cc1cc(NC2C3CC4CC(C3)CC2C4)n2ncnc2n1 (stereo not given),105%
9,COc1cc(OC)c(NC(=O)Cn2cnc3nc4c(cc3c2=O)CCCC4)cc1Cl,-5% (active)
10,CCOc1ccccc1NC(=O)CCNS(=O)(=O)c1cccc2nonc12,45% (active)
11,CCCn1c2ccccc2c2cnn(CC(=O)NCC3CCN(Cc4ccc(C)cc4)CC3)c(=O)c21,17% (active)
12,COc1ccc(NC(=O)CC2C(=O)N(c3ccc(OC)cc3)C(=O)N2Cc2ccc(OC)c(OC)c2)cc1 (stereo not given),131%
13,COc1cccc(N2CCN(c3nc4ccc(C(=O)c5ccccc5)cc4n4c(C)nnc34)CC2)c1,102%
14,CCC1=Nc2cc(C(=O)NCc3ccc(C)cc3)ccc2Sc2ccc(C)cc21,78%
15,Cc1c(NC(=O)c2ccc(Br)o2)cccc1-c1nc2ccccc2o1,60%
16,CCC1CCCCN1S(=O)(=O)c1ccc(C(=O)Nc2sc3c(c2C(N)=O)CCC3)cc1 (stereo not given),68%
17,Cc1cccc(NC(c2ccccc2C)c2ccc3ccc(C)nc3c2O)n1 (stereo not given),0% (active)
18,Cc1ccc(C)c(N2CCN(C(c3ccccc3)c3nnc(-c4ccccc4)o3)CC2)c1 (stereo not given),-5% (active)
19,COC(=O)Cn1c(CN2CCN(c3ccc(OC)cc3)CC2)nc2c1c(=O)[nH]c(=O)n2C,88%
20,CCOC(=O)CNS(=O)(=O)c1cc(-c2nnc(Nc3cccc(O)c3)c3ccccc23)ccc1C,39% (active)
21,CC1CCC(NC(=O)CCc2cn(Cc3ccccc3Cl)c3ccccc23)CC1 (stereo not given),51% (active)
22,Clc1ccccc1-c1nc(Nc2ccccc2)nc2ccc(Br)cc12,47% (active)
23,Fc1ccc(CNCCCSc2nnnn2-c2ccccc2)cc1,97%

row,SMILES,survival
1,COc1ccccc1C(=O)N1CCN(Cc2cc(=O)oc3cc(C)ccc23)CC1,38% (active)
2,O=C(Nc1nc2n(n1)C(c1ccccc1)C=C(c1ccccc1)N2)c1ccc(Cl)c([N+](=O)[O-])c1 (stereo not given),63%
3,CC(=O)N1CCN(c2ccccc2N)CC1,93%
4,Cc1cc(C)c2oc(-c3cccc(NC(=O)c4ccc(-c5cccc([N+](=O)[O-])c5)o4)c3)nc2c1,75%
5,N#Cc1ccccc1NC(=O)CC1Nc2ccccc2NC1=O (stereo not given),98%
6,CCOC(=O)c1cc(-c2ccccc2)n(-c2cccc(C(=O)Nc3cccc(F)c3)c2)c1C,135%
7,COc1ccc(CCNC(=O)C2CCN(c3nc4ccccc4nc3C(F)(F)F)CC2)cc1OC,92%
8,O=C(O)c1ccc(N2CCOCC2)cc1,80%
9,Cc1ccc2c(C)c(C(=O)N(Cc3ccc(N(C)C)cc3)Cc3ccco3)oc2c1C,87%
10,CC(C)(C)C1CCc2c(sc(NC(=O)c3ccco3)c2C(=O)Nc2ccccc2Cl)C1 (stereo not given),135%
11,COc1ccccc1NC(=O)C1=C(C)Nc2nc3ccccc3n2C1c1cccc(OC)c1OC (stereo not given),70%
12,COc1cccc(-n2c(SCC(=O)Nc3cccc(Cl)c3)nc3c(oc4ccccc43)c2=O)c1,85%
13,COc1ccc(CCNC(=O)CCc2c(C)nc3cc(-c4ccc(Cl)cc4)nn3c2C)c(OC)c1,108%
14,Cc1cccc(C(=O)Nc2c(-c3ccc(F)cc3)nc3ccccn23)c1,91%
15,O=C(CN(c1ccc2c(c1)OCCO2)S(=O)(=O)c1ccccc1)NC1CC1,75%
16,CCc1ccc(C(=O)CC2(O)C(=O)N(C(C)C)c3ccccc32)cc1 (stereo not given),79%
17,Cc1cccc(C)c1NC(=O)c1oc2ccc3c(c2c1C)C(=O)CC(C)(C)O3,42% (active)
18,Cc1ccccc1N1CCN(S(=O)(=O)c2nnc(NC(=O)c3ccc(C(C)C)cc3)s2)CC1,38% (active)
19,O=C1CC(c2ccccc2)Cc2[nH]c(=O)c(C(=O)Nc3cccc(F)c3)cc21 (stereo not given),89%
20,CCc1ccc(CNC(=O)Cn2nc(C)c3c(C)n(-c4ccc(C)cc4)nc3c2=O)cc1,79%
21,COc1c(C)cccc1C(=O)Nc1ccc(-c2nc3ccccc3s2)c(Cl)c1,68%
22,Cc1ccc(CNC(=O)c2cccc(Nc3nc4ccccc4n4nnnc34)c2)cc1,45%
23,Cc1ccc(Cl)cc1Nc1nn2c(=O)c3ccc(C(=O)NC(C)c4ccccc4)cc3nc2s1 (stereo not given),105%

row,SMILES,survival
1,COc1ccc(-c2cc3ncc(C(=O)c4cc([N+](=O)[O-])ccc4O)cn3n2)cc1,33% (active)
2,CN(C)c1ccc(-c2nc(-c3ccncc3)no2)cc1[N+](=O)[O-],81%
3,Cc1ccc(-c2nc3cc(Cl)ccc3o2)cc1NC(=O)COc1ccc(F)cc1,53%
4,COc1cccc(NC(=O)c2oc3ccccc3c2NC(=O)C2CCCCC2)c1,66%
5,Cc1cccc(Cn2c(=O)n(Cc3ccc4c(c3)OCO4)c(=O)c3oc4ccccc4c32)c1,77%
6,COc1cccc(NC(=O)N(Cc2nc3ccccc3c(=O)[nH]2)C2CCCCC2)c1,83%
7,COc1ccc(Cn2c(=O)sc3ccccc32)cc1,74%
8,N=c1n(CCN2CCCCC2)c2ccccc2n1CC(O)c1ccc2c(c1)OCO2 (stereo not given),83%
9,CCOc1cccc(NC(=O)CSc2ncc(-c3ccccc3)[nH]2)c1,49%
10,COc1ccc(NC(=O)c2ccc(CN3C(=O)CCn4nc(C)cc43)cc2)c(OC)c1,99%
11,CCOc1ccc(-c2nonc2NC(=O)c2ccc(C)cc2)cc1OCC,100%
12,COc1cc(NC(=O)Nc2cccc(-c3noc(C)n3)c2)cc(OC)c1OC,128%
13,CCOc1ccccc1NC(=O)c1ccc(C(=O)Nc2ccccc2OCC)cc1,83%
14,CCc1ccc(NC(=O)c2ccc(F)c(S(=O)(=O)NC3CCCCCC3)c2)cc1,-2% (active)
15,CCN1c2ccccc2-n2cccc2C12CCN(C(=O)Nc1ccccc1Br)CC2,91%
16,Cc1cccc(C(=O)n2nc(-c3ccco3)nc2NCc2ccccc2)c1,63%
17,CC(C)c1ccc(NC(=O)c2ccc(F)c(S(=O)(=O)N3CCCC3)c2)cc1,74%
18,Cc1ccc(Cl)cc1NC(=O)C1CCN(C(=O)c2cnn(-c3ccccc3)c2-n2cccc2)CC1,71%
19,CCOC(=O)C1(C)C=C(Nc2ccc(C(N)=O)cc2)C(=O)N1c1ccccc1 (stereo not given),68%
20,COc1cccc(C2C(C(=O)Nc3ccccc3OC)=C(C)Nc3nc4ccccc4n32)c1 (stereo not given),51%
21,Cc1ccn2c(Nc3ccccc3C)c(-c3ccccc3)nc2c1,0% (active)
